In PubChem BioAssay (Tox21):
A number with no mark means an inactive call. Inconclusive results are not listed. Entries that show only a call come without a potency. Active and inactive are the calls of the source. Unless noted, calls follow the shape of the dose curve; as a rule, active = well fitted curve in the direction sought with a large enough effect in the repeat runs; inconclusive = weak or mixed curves; inactive = no such curve, though single readings can be large; an effect the other way counts as inactive or inconclusive.

Columns and labels:
[1] = qHTS assay to identify small molecule antagonists of the glucocorticoid receptor (GR) signaling pathway - cell viability counter screen (AID 720693); also: nearly all actives have a fitted effect of over 55% in size
[2] = qHTS assay for identifying genotoxic compounds that show differential cytotoxicity against isogenic chicken DT40 cell lines with known DNA damage response pathways - wild type cell line (AID 743012); also: nearly all actives have a fitted effect of over 60% in size; also: potency is read from the fitted curve at half-maximal effect
Summary of the method: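 300 wt DT40 cells/well; cpd (DMSO) pintool-transferred after ~0.5 h at 37 C/5% CO2; 40 h incubation; CellTiter-Glo added, 30 min RT; luminescence read.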

[3] = qHTS assay for identifying genotoxic compounds that show differential cytotoxicity against isogenic chicken DT40 cell lines with known DNA damage response pathways - Rev3 mutant cell line (AID 743014); also: nearly all actives have a fitted effect of over 55% in size; also: potency is read from the fitted curve at half-maximal effect
[4] = qHTS assay for identifying genotoxic compounds that show differential cytotoxicity against isogenic chicken DT40 cell lines with known DNA damage response pathways - Rad54/Ku70 mutant cell line (AID 743015); also: nearly all actives have a fitted effect of over 60% in size; also: potency is read from the fitted curve at half-maximal effect
[5] = qHTS assay to identify small molecule antagonists of the androgen receptor (AR) signaling pathway - cell viability counter screen (AID 743033; also: nearly all actives have a fitted effect of over 45% in size)
[6] = qHTS assay to identify small molecule antagonists of the androgen receptor (AR) signaling pathway using the MDA cell line - cell viability counter screen (AID 743041; also: nearly all actives have a fitted effect of over 45% in size)
Summary of the method: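 Cytotoxicity counter screen: MDA-kb2 AR-luc cells, compound + R1881, 16 h, 37C, 0% CO2; CellTiter-Fluor added at 15.5 h, fluorescence read after 30 min.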

[7] = target: Androgen receptor (Homo sapiens) (UniProt P10275); experiment: qHTS assay to identify small molecule agonists of the androgen receptor (AR) signaling pathway (AID 743036; active = well fitted activation curve with a large enough effect in the signal ratio in the repeat runs, with a control signal flat, not every such curve was filed as active; the % refers to the signal ratio)
Androgen receptor (Homo sapiens), sequence (P10275 whole entry, looked up): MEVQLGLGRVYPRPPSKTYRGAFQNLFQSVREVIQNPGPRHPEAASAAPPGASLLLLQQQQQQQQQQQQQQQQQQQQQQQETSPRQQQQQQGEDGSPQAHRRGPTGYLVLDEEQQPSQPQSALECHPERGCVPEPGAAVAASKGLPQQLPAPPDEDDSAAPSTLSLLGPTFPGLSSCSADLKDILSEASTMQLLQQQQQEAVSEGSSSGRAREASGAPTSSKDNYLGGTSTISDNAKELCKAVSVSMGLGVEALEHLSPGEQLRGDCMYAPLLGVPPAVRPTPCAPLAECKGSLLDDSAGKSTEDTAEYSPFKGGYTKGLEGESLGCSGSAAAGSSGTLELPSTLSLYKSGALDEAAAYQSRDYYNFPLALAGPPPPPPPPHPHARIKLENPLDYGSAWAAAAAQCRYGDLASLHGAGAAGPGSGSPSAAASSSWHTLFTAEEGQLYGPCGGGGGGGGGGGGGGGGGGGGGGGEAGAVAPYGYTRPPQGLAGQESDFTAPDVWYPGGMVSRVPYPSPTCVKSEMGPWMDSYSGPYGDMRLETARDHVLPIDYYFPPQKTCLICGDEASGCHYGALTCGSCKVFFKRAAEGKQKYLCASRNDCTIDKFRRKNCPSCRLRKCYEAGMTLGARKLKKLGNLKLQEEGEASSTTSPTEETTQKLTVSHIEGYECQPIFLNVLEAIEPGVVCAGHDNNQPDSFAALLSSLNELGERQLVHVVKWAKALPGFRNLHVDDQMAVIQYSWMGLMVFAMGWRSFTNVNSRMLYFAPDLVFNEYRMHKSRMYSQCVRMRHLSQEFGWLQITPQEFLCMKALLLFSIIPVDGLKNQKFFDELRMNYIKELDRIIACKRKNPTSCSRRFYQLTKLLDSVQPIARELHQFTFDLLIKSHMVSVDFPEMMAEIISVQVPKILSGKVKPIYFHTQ
Summary of the method: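 HEK293 cells stably carrying a UAS-driven beta-lactamase reporter (GeneBLAzer AR-UAS-bla-GripTite) were plated at 2,000 cells/well, rested 4 h at 37C, then exposed to compounds in DMSO for 16 h. LiveBLAzer B/G FRET substrate was added for 2 h at room temperature; fluorescence read.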

[8] = target: Androgen receptor (Homo sapiens) (UniProt P10275); experiment: qHTS assay to identify small molecule agonists of the androgen receptor (AR) signaling pathway using the MDA cell line (AID 743040; also: nearly all actives have a fitted effect of over 20% in size)
Summary of the method: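 Luciferase read-out, ONE-Glo, 30 min RT. Cells: MDA-kb2 AR-luc, MMTV promoter with AR and GR response elements. Compound exposure 16 h, 37C, 0% CO2, after 5 h pre-incubation. qHTS agonist mode.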

[9] = target: Androgen receptor (Homo sapiens) (UniProt P10275); experiment: qHTS assay to identify small molecule antagonists of the androgen receptor (AR) signaling pathway using the MDA cell line (AID 743042; also: nearly all actives have a fitted effect of over 55% in size)
Summary of the method: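 MDA-kb2 breast carcinoma cells carrying MMTV-luciferase (AR/GR responsive) were co-treated with compounds and the agonist R1881 for 16 h at 37C. Inhibition read as ONE-Glo luminescence; CellTiter-Fluor fluorescence measured in parallel for cytotoxicity.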

O=C(O)Cc1cn(-c2ccccc2)nc1-c1ccc(Cl)cc1
outcome [1]: inactive | Potency [2]: inactive | Potency [3]: inactive | Potency [4]: inactive | Potency [5]: inactive | Potency [6]: inactive

OCCC(F)(F)C(F)(F)C(F)(F)C(F)(F)C(F)(F)C(F)(F)C(F)(F)C(F)(F)F
outcome [1]: inactive | Potency [2]: inactive | Potency [3]: inactive | Potency [4]: inactive | Potency [5]: inactive | outcome [7]: inactive | outcome [8]: inactive | Potency [6]: inactive | Potency [9]: inactive

C=C(C)C(=O)OCc1ccccc1
outcome [1]: inactive | Potency [2]: inactive | Potency [3]: inactive | Potency [4]: inactive | Potency [5]: inactive | Potency [6]: inactive

CN1C(C)(C)CCCC1(C)C
outcome [1]: inactive | Potency [2]: inactive | Potency [3]: inactive | Potency [4]: inactive | Potency [5]: inactive | Potency [6]: inactive

COc1nccnc1NS(=O)(=O)c1ccc(N)cc1
outcome [1]: inactive | Potency [2]: inactive | Potency [3]: inactive | Potency [4]: inactive | Potency [5]: inactive | outcome [7]: inactive | outcome [8]: inactive | Potency [6]: inactive | Potency [9]: inactive

C=C(C)C(=O)OCCN(CC)CC
outcome [1]: inactive | Potency [2]: inactive | Potency [3]: inactive | Potency [4]: inactive | Potency [5]: inactive | outcome [7]: inactive | outcome [8]: inactive | Potency [6]: inactive | Potency [9]: inactive

CC(C)C[C@H](NC(=O)CNC(=O)[C@H](Cc1ccc(O)cc1)NC(=O)[C@H](CO)NC(=O)[C@H](Cc1c[nH]c2ccccc12)NC(=O)[C@H](Cc1cnc[nH]1)NC(=O)[C@@H]1CCC(=O)N1)C(=O)N[C@@H](CCCN=C(N)N)C(=O)N1CCC[C@H]1C(=O)NCC(N)=O (stereo in doubt)
outcome [1]: inactive | Potency [2]: inactive | Potency [3]: inactive | Potency [4]: inactive | Potency [5]: inactive | Potency [6]: inactive

CCCCCCOC(=O)CC
outcome [1]: inactive | Potency [2]: inactive | Potency [3]: inactive | Potency [4]: inactive | Potency [5]: inactive | Potency [6]: inactive

CCCCNc1ccc(C(=O)OCCN(C)C)cc1
outcome [1]: inactive | Potency [2]: 5.07 µM (active) | Potency [3]: 2.85 µM (active) | Potency [4]: 5.07 µM (active) | Potency [5]: inactive | Potency [6]: inactive

O=C1O[C@@H]2[C@@H](O)[C@H](O)O[C@@H]2[C@H]1O
outcome [1]: inactive | Potency [2]: inactive | Potency [3]: inactive | Potency [4]: inactive | Potency [5]: inactive | Potency [6]: inactive

CC(C)CCCC(C)(C)O
outcome [1]: inactive | Potency [2]: inactive | Potency [3]: inactive | Potency [4]: inactive | Potency [5]: inactive | Potency [6]: inactive

CC(C)CCCCOC(=O)c1ccccc1C(=O)OCCCCC(C)C
outcome [1]: inactive | Potency [2]: inactive | Potency [3]: inactive | Potency [4]: inactive | Potency [5]: inactive | Potency [6]: inactive

O=C1c2ccccc2C(=O)C1c1ccccc1
outcome [1]: inactive | Potency [2]: inactive | Potency [3]: inactive | Potency [4]: inactive | Potency [5]: inactive | Potency [6]: inactive

COc1ccc(-c2cc(=O)c3c(O)cc(O[C@@H]4O[C@H](CO[C@@H]5O[C@@H](C)[C@H](O)[C@@H](O)[C@H]5O)[C@@H](O)[C@H](O)[C@H]4O)cc3o2)cc1O
outcome [1]: inactive | Potency [2]: inactive | Potency [3]: inactive | Potency [4]: inactive | Potency [5]: inactive | Potency [6]: inactive

Brc1ccc(-c2ccccc2)cc1
outcome [1]: inactive | Potency [2]: inactive | Potency [3]: inactive | Potency [4]: inactive | Potency [5]: inactive | Potency [6]: inactive

CCCCCCCCCCl
outcome [1]: inactive | Potency [2]: inactive | Potency [3]: inactive | Potency [4]: inactive | Potency [5]: inactive | Potency [6]: inactive

CCc1ccc(C=O)cc1
outcome [1]: inactive | Potency [2]: inactive | Potency [3]: inactive | Potency [4]: inactive | Potency [5]: inactive | Potency [6]: inactive

CC(C)C(=O)OCCc1ccccc1
outcome [1]: inactive | Potency [2]: inactive | Potency [3]: inactive | Potency [4]: inactive | Potency [5]: inactive | Potency [6]: inactive

C[Si](C)=O
viability change, negative = cytotoxic [1]: -9.5% [at 7.04 µM] | activity change, negative = cytotoxicity [2]: 12.9% [at 8.52 µM] | activity, negative = cytotoxicity [3]: -9.66% [at 8.53 µM] | activity change, negative = cytotoxicity [4]: 1.94% [at 8.55 µM] | activity change, negative = cytotoxicity [5]: 2.74% [at 7.04 µM] | viability change, negative = cytotoxic [6]: -9.84% [at 8.47 µM]

CC1(C)S[C@@H]2[C@H](N=CN3CCCCCC3)C(=O)N2[C@H]1C(=O)O
outcome [1]: inactive | Potency [2]: inactive | Potency [3]: inactive | Potency [4]: inactive | Potency [5]: inactive | Potency [6]: inactive

COc1cc2c(cc1OC)[C@@H]1CC(=O)[C@@H](CC(C)C)CN1CC2
outcome [1]: inactive | Potency [2]: 23.7 µM (active) | Potency [3]: 21.1 µM (active) | Potency [4]: 29.8 µM (active) | Potency [5]: inactive | Potency [6]: inactive

COc1ccc(Br)c(C)c1
outcome [1]: inactive | Potency [2]: inactive | Potency [3]: inactive | Potency [4]: inactive | Potency [5]: inactive | Potency [6]: inactive

NCCS
outcome [1]: inactive | Potency [2]: inactive | Potency [3]: inactive | Potency [4]: inactive | Potency [5]: inactive | Potency [6]: inactive

C=C(C)C(=O)OCC(C)(C)COC(=O)C(=C)C
outcome [1]: inactive | Potency [2]: inactive | Potency [3]: inactive | Potency [4]: inactive | Potency [5]: inactive | Potency [6]: inactive

CCOC(=O)/C=C/c1ccccc1
outcome [1]: inactive | Potency [2]: inactive | Potency [3]: inactive | Potency [4]: inactive | Potency [5]: inactive | Potency [6]: inactive

O=C(NCCN1CCOCC1)c1ccc(Cl)cc1
outcome [1]: inactive | Potency [2]: inactive | Potency [3]: inactive | Potency [4]: inactive | Potency [5]: inactive | Potency [6]: inactive

Cc1cc(NC(=O)C2=C(O)c3ccccc3S(=O)(=O)N2C)no1
outcome [1]: inactive | Potency [2]: inactive | Potency [3]: inactive | Potency [4]: inactive | Potency [5]: inactive | Potency [6]: inactive

CCCCCCN
outcome [1]: inactive | Potency [2]: inactive | Potency [3]: inactive | Potency [4]: inactive | Potency [5]: inactive | Potency [6]: inactive

CN(C)C(=O)CNC(=O)Cc1ccccc1
outcome [1]: inactive | Potency [2]: inactive | Potency [3]: inactive | Potency [4]: inactive | Potency [5]: inactive | Potency [6]: inactive

O=C(CCNNC(=O)c1ccncc1)NCc1ccccc1
outcome [1]: inactive | Potency [2]: inactive | Potency [3]: inactive | Potency [4]: inactive | Potency [5]: inactive | Potency [6]: inactive

CCCCCCCCC1CCC(=O)O1 (stereo not drawn)
outcome [1]: inactive | Potency [2]: inactive | Potency [3]: inactive | Potency [4]: inactive | Potency [5]: inactive | Potency [6]: inactive

Cc1ccccc1OCC(O)CO (stereo not drawn)
outcome [1]: inactive | Potency [2]: inactive | Potency [3]: inactive | Potency [4]: inactive | Potency [5]: inactive | Potency [6]: inactive

CC(C)=CCOC(=O)c1ccccc1
outcome [1]: inactive | Potency [2]: inactive | Potency [3]: inactive | Potency [4]: inactive | Potency [5]: inactive | Potency [6]: inactive

O=S(O)(O)=S
viability change, negative = cytotoxic [1]: -8.56% [at 7.04 µM] | activity change, negative = cytotoxicity [2]: -4.81% [at 8.52 µM] | activity, negative = cytotoxicity [3]: 5.56% [at 8.53 µM] | activity change, negative = cytotoxicity [4]: -5.32% [at 8.55 µM] | activity change, negative = cytotoxicity [5]: 3.7% [at 7.04 µM] | viability change, negative = cytotoxic [6]: -5.99% [at 8.47 µM]
